Only some compounds are listed: those with a hit (about 4.1% of all), similar ones and a draw of the others.
hcDAF-12 act: H. contortus DAF-12 nuclear receptor activators, primary screen, cell-based, luminescence, HEK293, lit1-tk-luc reporter. HEK293 hcDAF-12 lit1-tk-luc reporter; 0% DMSO, 100% Δ7-dafachronic acid. activation, % at 6.8 µM. hit rate 1.4% among 370,000;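 active = activation above the mean of all tested compounds plus 3 SD, cut at about 5.5% in these data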;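 note: 100% = response to 3 µM Δ7-dafachronic acid high control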
DAX1 inh-1: DAX1 (NR0B1) inhibitors on StAR promoter, primary screen, cell-based, luminescence, SF-1 (NR5A1), full-length DAX-1; hit rate 1.1% among 370,000; inhibition, % at 6.8 µM; HEK293T StAR-luciferase reporter, SF-1/DAX-1 repression relief;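 active = inhibition above the mean over all tested compounds plus 3 SD, cut at about 3.6% in these data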;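 note: 0% = DAX-1 cells with DMSO and 100% = cells lacking DAX-1 with DMSO; higher inhibition means more luminescence from relief of DAX-1 repression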
DAX1 inh-2: DAX1 (NR0B1) inhibitors, primary screen, cell-based, HEK293, Gal4-DAX1, luciferase luminescence; AID 504766, 2011; hit rate 0.99% among 340,000; inhibition, % at 6.75 µM; HEK293 Gal4-DAX1 luciferase reporter; Nuclear receptor subfamily 0 group B member 1 (Homo sapiens), P51843;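 active = inhibition above the mean over all tested compounds plus 3 SD, cut at about 4.2% in these data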;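 note: 0% = DAX1-transfected cells with DMSO and 100% = empty-vector control cells with DMSO; inhibition shows as a rise in luminescence from relieved DAX1 repression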
Target sequence (P51843 207-470 limits assumed): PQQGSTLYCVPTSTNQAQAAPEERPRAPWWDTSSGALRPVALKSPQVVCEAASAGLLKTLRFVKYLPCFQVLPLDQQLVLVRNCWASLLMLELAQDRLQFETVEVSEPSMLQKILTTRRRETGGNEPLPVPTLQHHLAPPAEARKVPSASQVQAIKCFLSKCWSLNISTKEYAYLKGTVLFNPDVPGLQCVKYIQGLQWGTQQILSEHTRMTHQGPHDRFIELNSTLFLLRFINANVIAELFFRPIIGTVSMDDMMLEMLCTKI
hgDAF-12 ag: H. glycines DAF-12 receptor agonists, primary screen, cell-based, luminescence, HEK293, GAL4 fusion, UAS-luciferase | HEK293 GAL4-hgDAF12 UAS-luciferase reporter, agonist luminescence; normalized to butyrate control | Nuclear hormone receptor DAF-12 (Heterodera glycines), GAL4 fusion | hit rate 1.8% among 370,000 | activation, % at 6.8 µM;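 active = activation above a cutoff set at the mean of all screened compounds plus 3 SD, cut at about 10% in these data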;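 note: 0% = DMSO wells and 100% = sodium butyrate wells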
ssDAF12 agonist: S. stercoralis DAF-12 nuclear receptor activators, primary screen, cell-based, luminescence, HEK293, GRIP1 co-expression, lit1-tk-luc; activation, % at 6.8 µM; hit rate 1% among 370,000; Nuclear hormone receptor DAF-12 (Strongyloides stercoralis); AID 652126, 2013; HEK293 ssDAF-12/GRIP1 lit1-tk-luc reporter; % of 3 µM dafachronic acid response;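 active = activation above the mean over all tested compounds plus 3 SD, cut at about 0.9% in these data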;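 note: 0% = DMSO-only wells and 100% = 3 µM delta7-dafachronic acid wells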
LXR ag: LXR agonists, Gal4 luciferase reporter, confirmation, counter-screen for hcDAF-12 agonist project, cell-based, luminescence, HEK293, H. contortus campaign; shares compounds with hcDAF-12 act; HEK293 Gal4-LXR tk-luc reporter, 24 h; normalized: DMSO 0%, positive control 100%; activation, % at 6.8 µM; 3,400 tested, under 10 active; AID 743027, 2013;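 active = mean percent activation of the reporter above a cutoff set as the average over tested compounds plus their standard deviation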
hcDAF12 conf: H. contortus DAF-12 receptor agonists, confirmation, cell-based, luminescence, HEK293, lit1-tk-luc, triplicate; hit rate 61% among 3,400; AID 743032, 2013; HEK293 hcDAF-12 lit1-tk-luc reporter; % of Δ7-dafachronic acid response; activation, % at 6.8 µM; shares compounds with hcDAF-12 act;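 active = mean activation across triplicate tests above the threshold derived from the earlier primary screen, cut at about 5.5% in these data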;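 note: 0% = DMSO only wells and 100% = 3 µM Δ7-dafachronic acid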
Numbers without * were called inactive; . = not tested or not shown.

SMILES	hcDAF-12 act	DAX1 inh-1	DAX1 inh-2	hgDAF-12 ag	ssDAF12 agonist	LXR ag	hcDAF12 conf
CCc1ccccc1C1C(=O)c2ccccc2C1=O	-1	1	-1	2	-1	.	.
O=C(Nc1ccccc1O)c1ccc([N+](=O)[O-])cc1	7.0*	1	0	6	1.4*	0	3
Fc1ccccc1-c1nc(-c2ccccc2)no1	10*	4	1	10	1.9*	2	18*
COC(=O)c1ccc2nc(NC(=O)COC(=O)CSc3nc(C)cc(C)n3)sc2c1	11*	1	1	5	0	0	5.9*
O=C(OCc1nc2ccccc2s1)C1CCN(C2=NS(=O)(=O)c3ccccc32)CC1	9.7*	2	2	5	1.4*	1	9.6*
CC(C)CCN1CCN(Cc2cc3ccccc3[nH]2)CC1CCO (centres undefined)	6.9*	0	0	0	0	0	7.0*
COc1cc(SC)ccc1C(=O)Nc1ccccc1	7.7*	2	2	9	0	1	8.3*
O=C(NNc1nc2ccccc2nc1C(F)(F)F)c1ccccc1	-1	0	0	-1	-1	.	.
Cc1nc2ccc(Cl)cc2nc(C)/c1=N\O	7.7*	2	5.3*	11*	1.0*	0	6.3*
COc1ccccc1C(=O)NNC(=O)C(=O)Nc1ccc(C)cc1	4	0	0	3	1	.	.
COc1ccc(NC(=O)c2ccc3snnc3c2)cc1	2	1	1	3	-1	.	.
COc1ccccc1-c1nnc(SCC#CCOC(=O)c2ccc(F)cc2)o1	0	.	.	3	-1	.	.
Cc1cc(O)cc(O[C@H]2OC(CO)[C@H](O)[C@@H](O)[C@H]2O)c1 (some centres undefined)	2	0	0	2	-1	.	.
c1ccc2c(C3=NNC(=NC4CCCCC4)SC3)c[nH]c2c1	9.3*	0	-1	3	1.5*	0	5
CSc1nnc(NC(=O)C2CCCCC2)s1	0	0	0	2	0	.	.
Oc1cccc(Nc2nc(O)c(/C=C3\C=Nc4ccccc43)s2)c1	6.8*	1	-1	10	0	0	7.0*
Nc1c(C(=O)c2ccccc2)oc2ccc(Br)cc12	9.9*	4.3*	5.7*	13*	1.3*	1	8.3*
CCCCN(C)C(=O)CN1C(=O)C2CCCCN2C(=O)c2ccccc21 (centres undefined)	-3	-1	.	-1	0	.	.
CCN(CC)C(=O)Cn1cc(S(=O)(=O)CC(=O)NCCc2ccccc2)c2ccccc21	7.6*	-1	-1	0	-1	0	1
CC(=O)Nc1cccc(/C(C)=N/NC(=O)c2cc(-c3ccncc3)nc3ccccc23)c1	0	1	-2	3	-2	.	.
COCCCNC(=S)N(CCCN(C)C)Cc1cc2cc3c(cc2[nH]c1=O)OCCO3	0	0	3	3	-1	.	.
Cc1ccc(-n2nc3cc(C)c(N)cc3n2)cc1	15*	3.9*	3	11*	2.5*	2	16*
O=S(=O)(c1ccc(Br)cc1)N1CCN=C1SCc1cccnc1	-1	0	0	-2	-1	.	.
O=[N+]([O-])c1ccc(-c2ccc(C=Nc3cccc4ccccc34)o2)cc1	6.8*	1	0	2	0	0	1
CCOC(=O)c1ccccc1NC(=O)C1CCCO1 (centres undefined)	1	0	2	-1	-1	.	.
SMILES	hcDAF-12 act	DAX1 inh-1	DAX1 inh-2	hgDAF-12 ag	ssDAF12 agonist	LXR ag	hcDAF12 conf
O=S1(=O)c2ccc(Br)cc2OC[C@H](Cc2ccccc2)N1Cc1cn(Cc2ccc(Br)cc2)nn1	1	-1	.	1	-2	.	.
O=C1c2ccccc2C(=O)C1c1nccc2ccccc12	27*	3	2	18*	4.0*	2	24*
C#CCNC(=O)C[C@H]1C(=O)N(CCCOC)C2=CCCC[C@@]21C(=O)OCC	-1	0	.	-1	-1	.	.
COc1ccc(-c2nnc(SCC(=O)Nc3ccc4cn[nH]c4c3)n2Cc2ccco2)cc1	7.4*	-2	.	4	1	0	5
CCN(CC)C(=O)CC[C@@H]1CC[C@]2(CCCN(C(=O)C(C)(C)C)C2)O1	-1	-1	.	5	-1	.	.
O=C(CSc1nnc(COc2ccccc2)n1-c1ccccc1)Nc1ccc2c(c1)OCO2	-1	-2	.	1	-1	.	.
Cc1cc(O)c(C(=O)/C=C/c2ccccc2O)c(=O)o1	6.8*	0	1	5	1	0	3
Cc1ccccc1NC(=O)/C(C#N)=C\c1ccsc1	7.4*	0	1	7	-1	0	6.9*
CC1Cc2ccccc2N1C(=O)CO/N=C/c1ccccc1OC(F)F (centres undefined)	-2	-1	0	-1	-1	.	.
COc1ccc(OCc2cc(C(=O)N(Cc3nccn3C)C(C)C)no2)c2ccccc12	7.3*	-1	0	7	0	0	6.9*
COc1ccc2sc3ccccc3c(=O)c2c1	1	1	1	4	0	.	.
CN(C)c1ccc(N=Cc2nc(-c3ccccc3)oc2OC(=O)c2cccc(Br)c2)cc1	6.7*	3	1	7	2.1*	0	1
COc1ccc(CCNC(=O)CCNC(=O)c2ccco2)cc1	6.8*	0	0	2	-1	0	0
O=C(Nc1cccc(-c2cnc3ccccc3n2)c1)c1ccco1	-1	0	0	1	-1	.	.
CN1/C(=C/C(=O)C2CCC2)Sc2ccccc21	8.1*	3	0	12*	0	0	4
COc1cccc(/C=C2/SC(=S)N(CC(=O)NNC(=O)c3ccccc3OC)C2=O)c1	8.5*	0	0	2	0	0	5
CCC1(CC)Nc2ccccc2C(=O)N1c1ccc(OC)cc1	3	3	2	10	1	.	.
O=C(Nc1ccc(Cl)cc1)[C@@H]1[C@@H]2C(=O)N(c3ccc4ccccc4c3)C(=O)[C@@H]2[C@H]2C=CC=NN21	6.8*	0	-1	0	0	0	2
S=C1NC[C@H](Cc2ccccc2)N1CC1CCN(CCCC2CCCCC2)CC1	0	0	.	0	-2	.	.
